# Results: PubChem BioAssay AID588855 (National Center for Advancing Translational Sciences (NCATS), 2011)
# Several values for one entry are separate records, joined by “and”; a condition that tells them apart may be missing. Equal entries are not always repeated. Among all 410,000 compounds or so, about 5,000 (1.2%) were called active. About 13% were inconclusive and are not listed. The call rests on the fitted dose curve; in most records, active means well fitted inhibition curve with a large enough effect; inconclusive means small, poorly fitted or top-dose-only effect; inactive means no such curve, though single readings can be large or run the other way. This excerpt belongs to a sample that is enriched for actives.
# Assay: qHTS for Inhibitors of TGF-b; further: nearly all actives have a fitted effect of over 65% in size
# Details: HepG2 CAGA-GFP TGF-b/SMAD3 reporter, GFP fluorescence, 18 h, TGF-beta stimulated, 500 pg/mL final; series mostly up to 46.1 µM; activity, negative = inhibition: at the top concentration
# In short: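 TGF-beta reporter screen: HEPG2 CAGA-GFP, 1% FBS, 500 pg/mL TGF-beta final, 18 h; per-cell GFP summed per well; curves fitted and categorized by class.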
# On the % scale 0 is the no-effect control and ±100 the full control effect; potency means the concentration at half of the fitted maximal effect.
SMILES,Potency,"activity, negative = inhibition"
COc1ccc(-c2onc(C)c2C)cc1S(=O)(=O)NCCc1ccccc1,,0% (inactive)
CCOC(=O)C1CCCN(CC(=O)Nc2cc(C)c3c(=O)oc4ccccc4c3n2)C1 (stereo unspecified),,-2.9% (inactive)
O=C(NC1CC(=O)N(c2ccc(F)cc2)C1)C1CCCCC1 (stereo unspecified),,7.27% (inactive)
CC(C)c1cc(C(=O)NC2CCCCCC2)c2ccccc2n1,,-0.515% (inactive)
Cc1cccc(NC(=O)c2nc(S(=O)(=O)Cc3ccccc3)ncc2Cl)c1,3.98 µM (active),
O=S(=O)(c1ccc(Br)cc1)c1nnn2c1nc(NC1CCCCCC1)c1sccc12,,43.2% (inactive)
CCS(=O)(=O)c1ncc(N(Cc2ccc(F)cc2)Cc2ccco2)c(C(=O)Nc2cc(C)ccc2C)n1,,1.57% (inactive)
C(=Nc1ccc(/C=C/c2ccnc3ccccc23)cc1)c1cc2c3c(c1)CCCN3CCC2,,2.32% (inactive)
Cc1ccc(CCNC(=O)c2ccc(CS(=O)(=O)Cc3cccc(C)c3)o2)cc1,,-36% (inactive)
O=[N+]([O-])c1ccccc1S(=O)(=O)Nc1cccc2cccnc12,1.26 µM (active) and 6.31 µM (active),
N=C1C(c2nc3ccccc3s2)=C(O)CN1NC(=O)c1ccc([N+](=O)[O-])cc1,7.08 µM (active),
CC(=O)c1ccc(NC(c2ccc(F)cc2)c2nnc(-c3ccccc3)o2)cc1 (stereo unspecified),,0.279% (inactive)
Cc1ccc(C)c(S(=O)(=O)N2CCN(C(=O)Nc3ccccc3)CC2)c1,,-17.8% (inactive)
COc1cccc2sc(N(CCCN(C)C)C(=O)C(c3ccccc3)c3ccccc3)nc12,12.6 µM (active),
CCOC(=O)c1c(NC(=O)/C(C#N)=C/c2ccccc2)sc2c1CCC2,,-10.7% (inactive)
CCOc1n[nH]c(-c2ccccc2)n1,,-5.85% (inactive)
CCc1ccc(CNC(=O)C2CCN(c3nn4cc(-c5ccc(F)cc5)nc4s3)CC2)cc1,,-1.09% (inactive)
COc1ccc(NC(=O)Cn2c(=O)n(CCC(C)C)c(=O)c3cccnc32)cc1Cl,,-6.53% (inactive)
O=S(=O)(c1cccc(C(F)(F)F)c1)N1CCN(c2nc(-c3cccs3)nc3ccccc23)CC1,,1.02% (inactive)
CCOC(=O)c1c(C)[nH]c(C)c1S(=O)(=O)NCC(=O)NCc1cccc(C)c1,,-14.9% (inactive)
COc1cccc(C(=O)CC(=O)C(=O)Nc2ccc([N+](=O)[O-])cc2C)c1,,-5.79% (inactive)
CC(CNC(=O)c1nnc(Cc2cccc(F)c2)o1)c1ccccc1 (stereo unspecified),,9.42% (inactive)
O=C(NC1=CC(=O)c2ccccc2C1=O)c1ccccc1,10 µM (active),
CCOC(=O)N1CCc2c(sc3c2C(=O)NC(c2ccccc2F)N3)C1 (stereo unspecified),,0.134% (inactive)
O=C(NCCc1ccccc1)C(=O)NCC(c1ccco1)S(=O)(=O)c1ccccc1 (stereo unspecified),,5.98% (inactive)
Oc1ccc(N2CCN(C(=S)NCc3ccccc3)CC2)cc1,,-0.832% (inactive)

SMILES,Potency,"activity, negative = inhibition"
Cc1ccc(C(=O)Nc2c(C(=O)NC(C)(C)C)oc3ccccc23)cc1,,-5.94% (inactive)
O=C(CSc1cccc2cccnc12)N/N=C/c1cccnc1,4.47 µM (active),
Cc1ccc(CCNC(=O)c2nnc(Cc3cccc(F)c3)o2)cc1,inactive,
Cn1c(=O)n(C)c2cc(S(=O)(=O)N3CCCc4ccccc43)ccc21,12.6 µM (active),
Cc1ccc(-c2nnc(Nc3cccc(Br)c3)c3ccccc23)cc1S(=O)(=O)NCC1CCCO1 (stereo unspecified),,-2.65% (inactive)
O=C(c1ccco1)N(Cc1cccs1)c1ccc(O)cc1,,0.933% (inactive)
O=C(Cc1coc2ccc3ccccc3c12)NCc1cccs1,inactive,
CCNS(=O)(=O)c1ccc(NC(=O)CSc2nc(-c3ccco3)cc(C(F)(F)F)n2)cc1,,0% (inactive)
COc1ccccc1Oc1ccc(S(=O)(=O)Nc2cccnc2)cc1,,9.04% (inactive)
COc1ccccc1-c1ccnc2[nH]n(-c3ccccc3)c(=O)c12,,12.7% (inactive)
CC(=NNC(=S)N1CCCCCC1)c1ccccn1,1.26 µM (active),
CC1(C)C=Cc2c(ccc(C(=O)/C=C/c3ccccc3)c2O)O1,,-2.51% (inactive)
C=C1C=C(C(F)F)n2ncc(C(=O)NCCc3ccccc3OC)c2N1,,-1.82% (inactive)
COc1ccc(C(=O)Nc2ccc(-n3nncc3-c3ccccc3)cc2)cc1OC,,13.3% (inactive)
Cc1ccc(-n2nc(C)c3c(C)cc(=O)n(CC(=O)Nc4ccc(C(C)C)cc4)c32)cc1,,-6.8% (inactive)
COc1ccccc1CC1(C)C(=O)Nc2ccc(OC(F)(F)F)cc21 (stereo unspecified),20 µM (active),
CC1(C(=O)Nc2cccc3c2CCCC3)CCN1C(=O)CCc1ccc(Cl)cc1Cl (stereo unspecified),12.6 µM (active),
COc1ccccc1C1C(C(=O)N2CCCCC2)=C(C)Nc2nc3ccccc3n21 (stereo unspecified),,-3.85% (inactive)
COc1ccc(C(=O)NCc2ccc(C)cc2)cc1S(=O)(=O)N1CCCC1,,-0.243% (inactive)
Cc1cccc(NC(=O)C2CCCN(C(=O)NCc3ccccc3)C2)c1C (stereo unspecified),,-10.4% (inactive)
S=c1[nH]c(=S)c2n[nH]nc2[nH]1,,4.69% (inactive)
Cc1ccc([N+](=O)[O-])cc1S(=O)(=O)N1CCCN(C)CC1,,-1.45% (inactive)
COc1ccc(CC(N)c2csc(NC(=O)Nc3ccc(C(C)C)cc3)n2)cc1 (stereo unspecified),,-98.2% (inactive)
COc1ccc(S(=O)(=O)c2c(Nc3cccc(Cl)c3)sc(C(=O)c3ccccc3)c2N)cc1,,-24.8% (inactive)
COc1ccc(/C=C/c2noc(-c3ccccc3O)n2)cc1OC,,-13.3% (inactive)
